# High-throughput results deposited in PubChem BioAssay by National Center for Advancing Translational Sciences (NCATS).
# TGFb inhibitor – inhibitors of TGF-b signaling; HepG2 CAGA-GFP TGF-b/SMAD3 reporter, GFP fluorescence, 18 h; TGF-beta stimulated, 500 pg/mL final; Potency, µM (highest dose often 46.1 µM), for inactives: at the highest dose activity, negative = inhibition, usual class: inhibitors; actives 1.2% (n = 410,000); also: % is scaled to controls: 0 for no effect and ±100 for the full control effect; nearly all actives have a fitted effect of over 65% in size
#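 Inhibition of TGF-beta-driven CAGA-GFP reporter expression in HEPG2 cells is measured by cellular GFP fluorescence after 18 h stimulation with 500 pg/mL recombinant TGF-beta in 1% FBS medium at 37 degrees C.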
# HepG2 viability – kills HepG2 cells in TGF-b inhibitor counter-screen. HepG2 CAGA-GFP viability, ATP luminescence, 18 h. Potency, µM (highest dose often 46.1 µM), inactives show at the highest dose activity change, negative = cytotoxicity, most hits filed as cytotoxic. actives 0.76% (n = 410,000)
#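 HepG2 CAGA-GFP cells (1000/well, DMEM with 1% FBS) received compound, then TGF-beta at 500 pg/mL final, and were incubated 18 hours at 37 degrees C. Viability was read by CellTiter-Glo luminescence. Media-only wells were set as complete cell-killing and DMSO as no toxicity.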
# HT1080 IDH1KD tx – HT-1080 IDH1 knockdown cell toxicity (counter line) | HT-1080 IDH1 knockdown viability, ATP luminescence, 48 h | Potency, µM (top dose mostly 46.1 µM), inactives show at the top dose activity, negative = toxicity, hits mostly cytotoxic | actives 2% (n = 360,000);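 also: 0% = DMSO wells and -100% = cell-free medium wells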
#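 In this qHTS, HT-1080 cells depleted of IDH1 are exposed for 48 h at 37 °C to compound titrations. Toxicity is scored from CellTiter-Glo luminescence, with DMSO as full viability and medium alone as none.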
# KB-V1 MDR tox – KB-V1 MDR subline cytotoxicity; KB-V1 MDR cells viability, CellTiter-Glo, 72 h; Potency, µM (doses to about 46.1 µM), usual class: cytotoxic; actives 3.4% (n = 400,000); AID 1347076; also: % is scaled to controls: 0 for no effect and ±100 for the full control effect; nearly all actives have a fitted effect of over 60% in size
#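 qHTS viability screen in drug-selected KB-V1 MDR cells: 72 h compound treatment at 37 degrees C, ATP luminescence end point.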
# HT1080NT lethal – kills 2HG-producing HT-1080-NT fibrosarcoma cells | Potency, µM (titrated, usually from 46.1 µM), for the others: at the top dose activity, negative = less viability, hits mostly cytotoxic | AID 686970 | actives 1.6% (n = 360,000) | HT-1080-NT fibrosarcoma viability, CellTiter-Glo ATP luminescence, 48 h;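 also: NT is the 2HG producing partner of a matched IDH1 knockdown line; 0% = DMSO-treated cells and -100% = media-only wells without cells; nearly all actives have a fitted effect of over 55% in size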
#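 Toxicity toward the 2HG-producing NT line was scored as %Activity, normalised to DMSO and no-cell wells, from CellTiter-Glo luminescence after 48 hours' treatment.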
# KB-3-1 cytotox – kills parental KB-3-1 adenocarcinoma cells; KB-3-1 viability, CellTiter-Glo ATP luminescence, 72 h; Potency, µM (doses to about 46.1 µM), hits mostly cytotoxic; actives 1.4% (n = 400,000); AID 1347075; also: % is scaled to controls: 0 for no effect and ±100 for the full control effect; nearly all actives have a fitted effect of over 60% in size
#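 KB-3-1 cells, DMEM (no phenol red) + 10% FBS; compound by pin transfer, 72 h, 37 °C. Readout: CellTiter-Glo luminescence after 10 min. Data normalized, curve-fitted.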
# Active calls of the source: *; i = inactive; ? = inconclusive; / = no result shown; ! = repeats disagree. This is a sample that favours compounds with a hit; in the whole collection about 6.6% have one here. Calls follow the shape of the dose curve; as a rule, active = well fitted curve in the direction sought with a large enough effect; inconclusive = small, poorly fitted or top-dose-only effect, or another doubt; inactive = no such curve, though single readings can be large; an effect the other way counts as inactive or inconclusive. Potency is read from the fitted curve at half-maximal effect.
SMILES,TGFb inhibitor,HepG2 viability,HT1080 IDH1KD tx,KB-V1 MDR tox,HT1080NT lethal,KB-3-1 cytotox
COc1ccc(C2c3c(n(C)c4ccccc34)C(=O)N2CC(=O)Nc2ccc(F)cc2)cc1 (stereo not drawn),0%,1%,/,i,/,i
Cc1cc(Nc2ccc3c(c2)OCCO3)c2cccc(C)c2n1,-25%,0%,?,23µM*,?,?
CSc1nc(N2CCOCC2)c2c(c1C#N)CC(C)(C)OC2,0%,4%,-1%,9.2µM*,-11%,?
O=C(NCc1ccccc1)N1CCn2c(nc3ccccc32)C1,-4%,0%,6%,18µM*,1%,i
CCOc1ccccc1-n1c(SCC(=O)N2CCCc3ccccc32)nnc1-c1cccnc1,-8%,0%,1%,7.3µM*,5%,i
O=[S+]([O-])([O-])c1ccc2c(c1)cc([S+](=O)([O-])[O-])c1nn(-c3ccc(/C=C/c4ccc(-n5nc6c([S+](=O)([O-])[O-])cc7cc([S+](=O)([O-])[O-])ccc7c6n5)cc4[S+](=O)([O-])[O-])c([S+](=O)([O-])[O-])c3)nc12,-15%,-16%,/,i,/,?
Cc1ccc2nc(SC(C)C(=O)NC3CCCC3)[nH]c2c1 (stereo not drawn),17%,19%,-21%,i,-16%,i
Cc1ccc(S(=O)(=O)c2nnn3c2nc(NCc2ccc(F)cc2)c2sccc23)cc1C,4%,-15%,/,i,/,i
O=C(CN1CCN(c2ccccn2)CC1)N1c2ccccc2CCc2ccccc21,-8%,-27%,15%,5.8µM*,10%,i
CCC(C)Sc1ccc(-c2nc3ccc(C)cn3c2NC2CCCCC2)cc1 (stereo not drawn),1%,-26%,/,?,/,i
OC(c1ccccc1)(c1nc(/C=C/c2ccccc2)cs1)C(F)(F)F (stereo not drawn),22µM*,-114%,?,i,?,i
O=C(NCc1ccccc1Cl)C1CCCN(C(=O)c2cnn(-c3ccc(F)cc3)c2-n2cccc2)C1 (stereo not drawn),-16%,-9%,/,16µM*,/,?
O=Nc1c(O)n(Cc2ccc(Cl)cc2Cl)c2ccccc12,?,5µM*,?,i,?,?
CCC(=O)Nc1cccc(-c2cn3ccccc3n2)c1,-20%,13%,?,i,?,i
COc1ccc(N2CCN(C(c3ccccc3)c3nnnn3C(C)C)CC2)cc1 (stereo not drawn),0%,1%,/,i,/,?
C=CCOc1ccc(CN(C)c2ccc(S(=O)(=O)N3CCN(C)CC3)cc2[N+](=O)[O-])cc1,0%,-28%,-10%,8.2µM*,-10%,?
Cc1ccc(-c2csc3nc[nH]c(=S)c23)cc1,0%,-23%,?,?,?,?
COc1cc(-c2noc(-c3ccc(NCc4ccco4)c([N+](=O)[O-])c3)n2)cc(OC)c1OC,?,0%,/,i,/,i
COC(=O)c1ccc(SCC(=O)N2CCC(C)CC2)c([N+](=O)[O-])c1,-1%,0%,-4%,15µM*,-3%,i
Cc1ccc2onc(CNC(=O)N3CCN(c4cccc(C)c4C)CC3)c2c1,?,-3%,/,i,/,i
CC(C)OC(=O)c1nnn(-c2nonc2N)c1CN1CCc2ccccc2C1,-13%,-4%,14%,6.5µM*,8%,i
CC(C)CC1Nc2ncnc(N3CCN(c4ccccn4)CC3)c2N(Cc2ccc(Cl)cc2)C1=O (stereo not drawn),?,-3%,?,23µM*!,?,?
CC(C)(C)n1ncc(Oc2ccccc2[N+](=O)[O-])c(Cl)c1=O,0%,-5%,-6%,18µM*,-2%,i
Cc1ccc(S(=O)(=O)c2nc(Nc3ccccc3)sc2Cl)cc1,?,-31%,-14%,i,-12%,?
O=C(Nc1nc2c(F)cc(F)cc2s1)c1ccc(S(=O)(=O)N2CCc3ccccc32)cc1,?,-18%,/,i,/,?
SMILES,TGFb inhibitor,HepG2 viability,HT1080 IDH1KD tx,KB-V1 MDR tox,HT1080NT lethal,KB-3-1 cytotox
COC(=O)c1ccc(OCC(O)CN2CCc3cc(OC)c(OC)cc3C2c2ccccc2)cc1 (stereo not drawn),?,-6%,16µM*,i,?,i
O=C(CSc1nnc(-c2ccccc2)n1-c1ccccc1)c1cccs1,-1%,-13%,-2%,21µM*,-2%,i
Cn1cnc([N+](=O)[O-])c1S(=O)(=O)Nc1ccccc1,-5%,-24%,?,?,10µM*,?
Cc1ccc(-c2cc(C(=O)NNC(=O)c3csc(N4CCOCC4)n3)c3ccccc3n2)cc1,-27%,-14%,-25%,i,?,i
Cc1ccc(CNC(=O)Cn2c3ncccc3c(=O)n2-c2ccc(C)cc2)cc1,-17%,1%,/,i,/,i
COc1cc(C(=O)NC2CCCc3ccccc32)cc(OC)c1C (stereo not drawn),-10%,9%,-21%,i,-30%,i
CCN(CC)C(=O)/C(=C\c1cccc([N+](=O)[O-])c1)NC(=O)c1ccco1,5%,-1%,19%,13µM*,4%,i
CN(Cc1ccccc1)c1nc2c(S(=O)(=O)c3cccc(Cl)c3)nnn2c2ccsc12,-5%,-21%,/,i,/,i
COc1ccc(NC(=O)CN(C)CC(=O)NC2CCCCC2C)cc1 (stereo not drawn),-3%,8%,2%,18µM*,4%,i
O=C(O)c1ccc(-n2ncc(Cl)c(Cl)c2=O)cc1,-3%,-2%,18µM*,?,5.8µM*,i
COC1CCCN(C(=O)c2ccc3oc(Cc4ccc(Cl)cc4)nc3c2)C1 (stereo not drawn),-22%,0%,-5%,2.6µM*,7%,i
c1ccc2c(c1)OCCOCCOCCOCCOc1ccccc1OCCOCCOCCO2,?,-26%,-18%,3.7µM*,-6%,26µM*
Cc1c(CNCc2ccc(OC(C)C)cc2)c(C(=O)O)c(C)n1Cc1ccc(Cl)cc1,-3%,-12%,/,i,/,?
CN(CC(=O)Nc1ccc(F)cc1F)S(=O)(=O)c1cccc2nsnc12,-14%,-1%,/,i,/,i
Cc1ccc(S(=O)(=O)/C(=C/Cl)NC(=O)c2ccccc2)cc1,?,-2%,21µM*,i,?,13µM*
